From PubChem
Mcl-1 Bim block = disrupts Bim peptide binding to human Mcl-1. Q07820. Bead-based flow cytometry, Bim peptide-Mcl-1 binding. inhibition, % at 10 µM. actives 0.1% (n = 190,000); in the data active = inhibition above about 40%;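 note: 0% = no compound tracer wells and 100% = peptide blocker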
Target sequence (Q07820 whole entry, looked up): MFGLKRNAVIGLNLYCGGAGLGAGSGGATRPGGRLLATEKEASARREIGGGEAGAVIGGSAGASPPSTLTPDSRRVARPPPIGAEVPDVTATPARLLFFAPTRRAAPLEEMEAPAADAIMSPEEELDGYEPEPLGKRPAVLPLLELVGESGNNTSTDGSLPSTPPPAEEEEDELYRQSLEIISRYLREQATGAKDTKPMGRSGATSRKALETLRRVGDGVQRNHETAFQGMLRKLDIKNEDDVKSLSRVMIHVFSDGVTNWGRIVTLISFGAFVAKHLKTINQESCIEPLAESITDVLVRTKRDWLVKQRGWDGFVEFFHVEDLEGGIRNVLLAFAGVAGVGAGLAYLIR
GLD-1 TGE inh = GLD-1-TGE RNA interaction inhibition (C. elegans). inhibition, % at 5.96 µM. AID 2280. purified GLD-1 + fluorescein TGE RNA, fluorescence polarization. actives 0.44% (n = 320,000). Q17339;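 active = percent inhibition above a per-plate cutoff, the plate mean of test compounds plus 3 SD, cut at about 30% in these data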;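 note: 0% = DMSO wells with GLD-1 and probe and 100% = wells lacking GLD-1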
Mcl1-Noxa inh = Mcl-1/Noxa interaction inhibition | actives 1.5% (n = 220,000) | inhibition, % at 21.7 µM | Q07820 | AID 1022 | TR-FRET Mcl-1/Noxa peptide binding, 2 h;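 active = compounds that cut the protein-peptide binding signal by more than 50% relative to plate controls in a single-dose test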;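 note: His-tagged Mcl-1 with rhodamine Noxa BH3 peptide and terbium anti-His antibody; 0% = Mcl-1 plus Noxa peptide wells and 100% = peptide-only wells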
Mcl1-Bid inh = Mcl-1/Bid interaction inhibition. Q07820. TR-FRET Mcl-1/Bid-Dy647 peptide binding, 1536-well. inhibition, % at 21.7 µM. actives 0.97% (n = 220,000). AID 1021;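 active = compounds that cut the binding signal by more than half at the single screening dose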;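 note: His-tagged Mcl-1 with europium anti-His antibody binding Bid BH3 peptide; 0% = Mcl-1 plus peptide wells and 100% = peptide-only wells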
MCL1 BIM primary = MCL1-BIM-BH3 interaction inhibition (human) | Q07820 | GST-MCL1 / FITC-Bim-BH3 fluorescence polarization | inhibition, % at 10.9 µM | actives 0.68% (n = 320,000);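 active = inhibition above the mean inhibition of all tested compounds plus 3 SD, set per campaign, cut at about 40% in these data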;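 note: 0% = DMSO wells and 100% = unlabeled Bim-BH3 peptide control; higher means more loss of mP so more displacement of Bim peptide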
BCLXL inh = blocks human Bcl-xL binding to Bim BH3 peptide; inhibition, % at 10.9 µM; actives 0.7% (n = 320,000); AID 2129; Q07817; GST-Bcl-xL / FITC-Bim BH3 peptide fluorescence polarization;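 active = inhibition above the mean of all tested compounds plus 3 SD, cutoff set per campaign, cut at about 30% in these data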;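 note: 0% = DMSO wells and 100% = unlabeled Bim-BH3 peptide competitor; inhibitors lower millipolarization by displacing the labeled peptide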
Numbers without * were called inactive. Most compounds without a hit are left out; they make up all but 2.3% or so of the library.

`COc1cc(/C=C(\C#N)c2nc3ccccc3o2)ccc1O` gave GLD-1 TGE inh -158, Mcl1-Noxa inh 32, Mcl1-Bid inh -80, MCL1 BIM primary -93 and BCLXL inh -66.
Screening O=C(NC(=S)Nc1ccc(S(=O)(=O)Nc2nccs2)cc1)c1ccc(Br)o1 returned Mcl-1 Bim block -7, GLD-1 TGE inh -3, Mcl1-Noxa inh 12, Mcl1-Bid inh -49, MCL1 BIM primary 0 and BCLXL inh 6.
Cc1ccc2nc(N3C(=O)C(O)=C(C(=O)c4cc5ccccc5o4)C3c3cccs3)sc2c1 (centres undefined) was read as Mcl-1 Bim block 2, GLD-1 TGE inh 4, Mcl1-Noxa inh 70*, Mcl1-Bid inh -25, MCL1 BIM primary 10 and BCLXL inh 10.
`Clc1nc(Cl)nc(N(c2ccccc2)c2ccccc2)n1` gave Mcl-1 Bim block -1, GLD-1 TGE inh 0, Mcl1-Noxa inh 35, Mcl1-Bid inh 51*, MCL1 BIM primary 12 and BCLXL inh 4.
`NNc1nc2c(-c3ccc(Cl)cc3)nnn2c2ccccc12` gave Mcl-1 Bim block -3, GLD-1 TGE inh -13, Mcl1-Noxa inh 68*, Mcl1-Bid inh 12, MCL1 BIM primary 15 and BCLXL inh 10.
O=C(N/N=C/c1ccc(O)c(O)c1)c1cccc(S(=O)(=O)N2CCCCC2)c1 was read as Mcl-1 Bim block 0, GLD-1 TGE inh -4, Mcl1-Noxa inh 56*, Mcl1-Bid inh -21, MCL1 BIM primary 19 and BCLXL inh 6.
CC(C)Cn1c(N)c(C(=O)COC(=O)C2CC(=O)N(c3ccc4c(c3)OCCO4)C2)c(=O)n(C)c1=O (centres undefined) was read as GLD-1 TGE inh 2, MCL1 BIM primary -3 and BCLXL inh -4.
O=C(CSc1nc2cc(Cl)c(Cl)cc2[nH]1)c1ccc2c(c1)OCO2 was read as GLD-1 TGE inh 12, Mcl1-Noxa inh 57*, Mcl1-Bid inh 16, MCL1 BIM primary -12 and BCLXL inh -13.
`CCOC(=O)/C=C(\C)Sc1cc(=O)oc2ccccc12` gave Mcl-1 Bim block -8, GLD-1 TGE inh 1, Mcl1-Noxa inh 8, Mcl1-Bid inh -22, MCL1 BIM primary 0 and BCLXL inh -2.
For CCOC(=O)N1CCN(C(=O)COC(=O)c2oc3ccc(OC)cc3c2C)CC1 the results were GLD-1 TGE inh 6, MCL1 BIM primary 4 and BCLXL inh 5.
`NC1=NC(=O)/C(=C/c2cn(CCC(=O)O)nc2-c2ccc(Cl)cc2)S1` gave Mcl-1 Bim block -6, GLD-1 TGE inh -14, Mcl1-Noxa inh 72*, Mcl1-Bid inh 43, MCL1 BIM primary -5 and BCLXL inh 1.
CCOc1cc(C=C2C(=O)c3ccccc3C2=O)ccc1OCC(=O)Nc1ccc(C)cc1 was read as Mcl-1 Bim block -2, GLD-1 TGE inh 6, Mcl1-Noxa inh 43, Mcl1-Bid inh 86*, MCL1 BIM primary 20 and BCLXL inh 15.
For COc1ccc(CNC(=O)COC(=O)c2ccc(Br)cc2)cc1 the results were Mcl-1 Bim block 1, GLD-1 TGE inh 0, Mcl1-Noxa inh -1, Mcl1-Bid inh -23, MCL1 BIM primary 2 and BCLXL inh 33*.
Screening O=C(NCCCN1CCOCC1)c1ccc2c(=O)n(Cc3ccc(Cl)cc3)c(=S)[nH]c2c1 returned GLD-1 TGE inh 10, MCL1 BIM primary -17 and BCLXL inh -16.
Screening COc1cc(/C=N/NC(=O)c2cccc([N+](=O)[O-])c2)cc(OC)c1O returned Mcl-1 Bim block -6, GLD-1 TGE inh -1, Mcl1-Noxa inh 67*, Mcl1-Bid inh -30, MCL1 BIM primary 20 and BCLXL inh 6.
For CN(C)c1ccc(NS(=O)(=O)c2cccc(Cl)c2)cc1 the results were Mcl-1 Bim block 0, GLD-1 TGE inh 6, Mcl1-Noxa inh 84*, Mcl1-Bid inh -21, MCL1 BIM primary 18 and BCLXL inh 15.
Cc1cc(C(=O)N/N=C2\CCCC(=O)C2)c2ccccc2n1 was read as Mcl-1 Bim block -2, GLD-1 TGE inh 74*, Mcl1-Noxa inh 12, Mcl1-Bid inh -11, MCL1 BIM primary 19 and BCLXL inh 26.
